# Abs 340nm: compound absorbs light at 340 nm; compound absorbance at 340 nm, fold over control; fold change at 10 µM; 65,000 tested, under 10 active;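 active = at 10 µM dose, initial 340 nm absorbance at least 2 fold that of control wells; inactive = change under 2 fold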;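 also: initial absorbance extrapolated from kinetic A340 decline of NADH oxidation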
# Spn DPM-DC inh: S. pneumoniae DPM-DC inhibition; purified DPM-DC, PK/LDH coupled NADH fluorescence; calls only at 10 µM; actives 0.49% (n = 65,000); AID 556;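 active = the 320 compounds with the highest percent inhibition in the single-dose primary screen, excluding strongly autofluorescent ones, cut at about 32% in these data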;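 also: kinetic rate of NADH fluorescence loss reporting ADP formed by the decarboxylase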
# Autofluor 339: intrinsic fluorescence of library compounds, ex339/em460 – biochemical, MLSMR library, data from DPM-DC assay, artefact control, profiling panel; compound autofluorescence, ex339/em460 nm, NADH buffer; hits give high values; 1 = no-compound wells, NADH background; actives 5.5% (n = 65,000); fluorescence fold increase at 10 µM; AID 709;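 active = at 10 µM, mean starting fluorescence two-fold or more over control wells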;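 also: signal is the first read of a kinetic run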
# NADH coupling: inhibitors of enzymes used to reach an NAD/NADH endpoint; coupled PK/LDH NADH assays, four targets; IC50, µM (highest dose often 10 µM); actives 0.02% (n = 65,000); AID 774;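 active = single-dose screening hits from any of four coupled enzyme assays that gave an IC50 when retested across doses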;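 also: the DPM-DC format reads NADH fluorescence rather than 340 nm absorbance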
# Spn PMK inh: S. pneumoniae PMK inhibition; purified PMK, PK/LDH-coupled NADH absorbance 340 nm; inhibition, % at 10 µM; actives 0.49% (n = 65,000);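 active = top-ranked compounds by inhibition in the single 10 µM screen, taking a fixed number of the strongest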
# MK inhibit: inhibitors of Streptococcus pneumoniae mevalonate kinase | actives 0.48% (n = 65,000) | purified MK, PK/LDH-coupled NADH absorbance 340 nm | AID 555 | inhibition, % at 10 µM;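 active = ranked among the strongest by inhibition in the single 10 µM screen, a fixed top-ranked set picked for dose follow-up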
# Numbers stand for hits; – = inactive; · = not tested or not shown; + = active, no number. Shown are actives, neighbours in structure and some others; about 6.8% of the full set was active somewhere.
SMILES,Abs 340nm,Spn DPM-DC inh,Autofluor 339,NADH coupling,Spn PMK inh,MK inhibit
C=C(C)Cn1c(COc2ccccc2)nnc1SCC(=O)O,–,+,–,–,–,–
O=c1[nH]ncn2cccc12,–,–,–,–,–,–
Cc1noc(C(=O)N2CC3(C)CC2CC(C)(C)C3)c1Cl (stereo not drawn),–,–,–,–,–,–
Cc1ccc2c(c1)c1ncnc(N3CCOCC3)c1n2C,–,·,3.8,–,–,–
O=C(Cn1ncc2c(=O)oc3ccccc3c21)NCCN1CCN(c2ccccc2F)CC1,–,–,–,–,–,–
CCCCCn1c2nc3ccccc3nc2c2c(=O)n(CC3CCCO3)c(C)nc21 (stereo not drawn),–,·,4,–,–,–
N#Cc1c(-c2ccco2)nc(NCC2CCCO2)[nH]c1=O (stereo not drawn),–,–,–,–,–,–
Fc1cccc(-c2cc3nc4c(c(N5CCN(c6cnccn6)CC5)n3n2)CCCC4)c1,–,·,2.4,–,–,–
Cc1ccc(-c2cc(-c3nnc(SCC(=O)N(C)CCC#N)n3N)c3ccccc3n2)cc1,–,·,4.2,–,–,–
CCN(CC)c1nc(N)c2c(N)n(-c3ccccc3C)c(=S)c(C#N)c2c1C#N,–,–,–,–,–,–
N#Cc1cc2cc3c(cc2nc1N1CCCCC1)OCCO3,–,–,3,–,–,–
COC(=O)C1=CN(C)C=C(C(=O)OC)C1c1ccsc1,–,·,2.2,–,–,–
CCOc1ccc2cc(C#N)c(SCC(=O)NC(C)CC)nc2c1 (stereo not drawn),–,–,3.2,–,–,–
O=C(c1coc2ccccc2c1=O)N1CCN(c2cccc(C(F)(F)F)c2)CC1,–,–,–,–,–,–
Cc1nc(NCCO)c(C#N)c2c1COC(C)(C)C2,–,·,–,–,–,–
CCOC(=O)c1oc2cccc(OCC(O)CNC(C)C)c2c1C (stereo not drawn),–,·,3.6,–,–,–
Cc1nc2c3c(-c4ccccc4)nc(N4CCOCC4)nc3nn2c(C)c1CCC(=O)O,–,–,3.69,–,–,–
O=c1cc(-c2ccncc2)oc2ccccc12,–,–,–,–,–,–
Cc1cc(-n2c(=O)c(C#N)cc3c(=O)n4cccc(C)c4nc32)no1,–,·,4.02,–,–,–
COCCCNC(=O)c1ccccc1NS(C)(=O)=O,–,·,3.4,–,–,–
O=C(Nc1cccc2nsnc12)c1ccc(F)cc1,–,–,–,–,–,–
CCCN1CCN(C(c2cc3cc(OCC)ccc3[nH]c2=O)c2nnnn2C2CCCCC2)CC1 (stereo not drawn),–,·,4.3,–,–,–
CCOC(=O)N1CCC(N2C(=O)c3ccc(C(=O)NC4CCCCCC4)cc3C2=O)CC1,–,–,–,–,–,–
NCC[C@H](O)C(=O)N[C@@H]1C[C@H](N)[C@@H](O[C@H]2O[C@H](CN)[C@@H](O)[C@H](O)[C@H]2O)[C@H](O)[C@H]1O[C@H]1O[C@H](CO)[C@@H](O)[C@H](N)[C@H]1O,–,–,–,–,–,–
CN(C)CCNC(=O)Cn1nc(C(F)F)cc1C1CC1,–,–,–,–,–,–
SMILES,Abs 340nm,Spn DPM-DC inh,Autofluor 339,NADH coupling,Spn PMK inh,MK inhibit
O=[n+]1cc(-c2ccc(F)cc2)n([O-])c2c1CCC2,–,–,–,–,–,–
CCOc1ccc(OCC)c(NC(=O)CN2CCN(c3cccc(C)c3)C(C)C2)c1 (stereo not drawn),–,–,–,–,–,42.0
CC1CC(C)CN(CCCNC(=O)Cn2ncc3c(=O)oc4ccccc4c32)C1 (stereo not drawn),–,+,–,–,–,–
CCOC(=O)c1cnc2c(-c3ccccc3)cnn2c1N,–,–,2.1,–,–,–
O=C(Cn1cc2c(n1)CCCC2)N1CCCc2ccccc21,–,–,–,–,–,–
CCOC(=O)CSc1nnc(C)n1N,–,–,–,–,–,–
O=C(Cc1ccccc1)Nc1ccc(-c2nnc(-c3ccco3)o2)cc1,–,–,2.6,–,–,–
c1ccc(-c2nn3c(Cn4nnc5ccccc54)nnc3s2)cc1,–,–,–,–,–,–
Cc1ccc(-c2nnc(-c3ccc(Br)cc3)o2)o1,–,·,3.4,–,–,–
COc1ccc(-n2c(SCC(N)=O)nc3sc4c(c3c2=O)CCN(C)C4)cc1,–,–,–,–,–,–
O=C(NCc1ccccc1Cl)c1cnn2cccnc12,–,–,2.2,–,–,–

# High-throughput results: PubChem BioAssay, SRMLSC
